Test results from PubChem BioAssay (NCI).
The panel holds about 83,000 compounds, 20% with a hit somewhere; the sample as a whole holds those more often.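 Each cell line was grown in a 96-well plate and treated with one concentration of compound for 48 hours. Values below 10 were considered active.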 A number with no mark means an inactive call. Activity calls are given as the source filed them.

Experiments:
Assay in all cases: NCI-60 one-dose screen, 48 h (100 = growth as untreated, 0 = no growth, -100 = all killed)
Conditions in all cases: 10 µM unless noted
T-47D breast = tested on: T-47D breast
BT-549 breast = tested on: BT-549 breast
MDA-MB-435 melanoma = tested on: MDA-MB-435 melanoma
HCC-2998 colon = tested on: HCC-2998 colon
KM12 colon = tested on: KM12 colon
SW-620 colon = tested on: SW-620 colon
MCF7 breast = tested on: MCF7 breast
HCT-116 colon = tested on: HCT-116 colon

Structure (SMILES) | growth (T-47D breast) | growth (BT-549 breast) [%] | growth (MDA-MB-435 melanoma) | growth (HCC-2998 colon) | growth (KM12 colon) | growth (SW-620 colon) | growth (MCF7 breast) | growth (HCT-116 colon)
O=S(=O)(O)c1ccc2c(c1)Sc1cc(S(=O)(=O)O)ccc1O2 | 110% | 127 | 92.6% | 102% | 108% | – | – | –
O=C(Cc1ccccc1[N+](=O)[O-])c1ccc2c(c1)OCO2 | 94.4% | – | 102% | 116% | 107% | 99% | 96.5% | 103%
O=C(O)/C(Br)=C/c1c[nH]c2ccc(Br)cc12 | 184% | – | 117% | 94.2% | 103% | 110% | 137% | 98.2%
C/C=C/C/C=C/[C@H](C)C[C@H](O)[C@@H]1C[C@@H]2O[C@H]2/C=C/[C@@H]2OC(C)(C)O[C@H]2/C=C/C[C@H](C)CC(=O)O1 | -4.89% (active) | – | 77.1% | 71.9% | 31.7% | 56.8% | 45.1% | 18.6%
O=C(Nc1ccc(-n2cc(-c3ccncc3)c(-c3ccc(Cl)c(O)c3)n2)cc1)c1cc(Cl)cc(Cl)c1 | 79.1% | – | 42.2% | 33% | 19.3% | 0.0883% (active) | 51.6% | 16.1%
C=C[C@]1(C)C=C2C(=O)[C@@]3(O)OC[C@@]4(CCCC(C)(C)C43O)C2(O)C(O)C1 (some centres not stated) | 20.9% | – | 60.2% | – | 89.4% | -57.7% (active) | 21% | -79.6% (active)
CCCCCCCCCCCCCCCCNC(=S)N/N=C/c1ccc(O)cc1O | 89.6% | – | 75.2% | 86.9% | 71.8% | 66.7% | 79.1% | 51.8%
O=C(OCC1CC2(Cl)C(Cl)=C(Cl)C1(Cl)C2(Cl)Cl)C1C(C(=O)OCC2CC3(Cl)C(Cl)=C(Cl)C2(Cl)C3(Cl)Cl)C2(Cl)C(Cl)=C(Cl)C1(Cl)C2(Cl)Cl (configuration not stated) | 105% | – | 106% | 102% | 101% | 107% | 96.9% | 101%
N#Cc1c(N)nc(Nc2nc3ccccc3[nH]2)nc1-c1ccc(Cl)cc1 | 93.8% | – | 106% | – | 109% | 117% | 86.9% | 109%
O=C1Nc2c(c(=O)n(-c3ccccc3)c3ccccc23)C(c2ccc(Cl)cc2)N1 (configuration not stated) | 91.5% | – | 99.9% | 61% | 61.1% | 98% | 91.1% | 56.2%
COc1cc2ncnc(-n3ncc4cc(NC(=O)Nc5ccc(Cl)c(Cl)c5)ccc43)c2cc1OC | -0.727% (active) | – | -31.1% (active) | 15.4% | 0.483% (active) | -32.4% (active) | -34.8% (active) | 23.9%
COC(=O)C(Cc1cnc[nH]1)N1CC(=O)N2[C@@H](c3ccccc3)SC[C@H]2C1=O (some centres not stated) | 108% | – | 103% | 99.6% | 108% | 108% | 106% | 103%
CCC(CCCN1C(=O)c2ccccc2C1=O)Nc1cc(OC)cc2c(C)ccnc12 (configuration not stated) | 85.9% | – | 99.2% | 69% | 102% | 85.6% | 91.5% | 98%
NCCCOc1cc(Cl)ccc1NC(=O)c1cc2ccccc2cc1OCCCN | -70.5% (active) | – | -68.5% (active) | – | -94.9% (active) | -92% (active) | -93.9% (active) | -97.3% (active)
CC(CCN1CCN(CCC(C)CC(C)(C)C)C1CC(C)CC(C)(C)C)CC(C)(C)C (configuration not stated) | 91.8% | – | 104% | 78.2% | 91% | 89.4% | 95.7% | 60.9%
CC(=O)Nc1nc(C)c(C(=O)NNS(=O)(=O)c2ccccc2)s1 | 114% | – | 125% | 105% | 125% | 106% | 110% | 52.1%
C/C=C/C/C=C/[C@H](C)C[C@H](O)[C@@H]1C[C@@H]2O[C@H]2/C=C/[C@H](O)[C@@H](O)/C=C/C[C@H](C)CC(=O)O1 | 69.9% | – | 117% | 95.1% | 80.2% | 94.1% | 83.7% | 70.6%
CC(C)(C)c1ccc(OCCOC(=O)CBr)cc1 | 94.2% | – | 112% | 104% | 87.7% | 86.2% | 98.3% | 83.7%

Structure (SMILES) | growth (T-47D breast) | growth (BT-549 breast) [%] | growth (MDA-MB-435 melanoma) | growth (HCC-2998 colon) | growth (KM12 colon) | growth (SW-620 colon) | growth (MCF7 breast) | growth (HCT-116 colon)
O=C(NC(=S)NNC(=S)NNc1ccccc1)c1ccccc1 | 18.4% | – | 4.94% (active) | 50.7% | 59% | 24.4% | 8.12% (active) | 24.3%
O=C(Nn1cnc2ccccc21)N1CCCC1 | 106% | – | 104% | 83.7% | 116% | 109% | 108% | 85.1%
Cc1nc(NC(=O)NC2CCCCC2)sc1C(=O)NN | 112% | – | 115% | 162% | 102% | 106% | 105% | 83.8%
O=C(Oc1ccccc1)c1ccccc1Cl | 100% | – | 103% | 108% | 98.9% | 104% | 102% | 102%
COc1cc(-c2nn(-c3ccc(NC(=O)c4ccc(Cl)c(Cl)c4)cc3)cc2-c2ccncc2)ccc1Cl | 64.9% | – | 86.2% | 48.3% | 25.1% | 48.6% | 60.6% | 25%
COc1cccc(NC(=O)NCCNc2nccc(-c3c(-c4ccc(F)cc4)nc4sccn34)n2)c1 | 71.8% | – | 76.9% | 105% | 87.7% | 101% | 32% | 67.8%
Nc1nc(-c2cccc(Br)c2)cc(-c2cc3ccccc3oc2=O)n1 | 83.2% | – | 117% | – | 99.2% | 105% | 57.6% | 85.5%
COc1cccc2c1nc1cccc(OC)c1[n+]2[O-] | 32% | – | 98.4% | -47.5% (active) | 54.9% | 50% | 32.8% | 39.3%
COc1cc(-c2nn(-c3ccc(NC(=O)c4ccc(Cl)c(C(F)(F)F)c4)cc3)cc2-c2ccncc2)ccc1Cl | 26.7% | – | 24.3% | 31.8% | – | 6.21% (active) | 21% | –
COc1ccc2c(c1)cn1c3ccc(O)cc3[nH]c(=O)c21 | 37.2% | – | 1.04% (active) | 11.8% | 9.45% (active) | 8.4% (active) | -4.36% (active) | -85.4% (active)
O=C(/C=C/c1ccc(Cl)cc1)c1ccc(Cl)cc1 | 114% | – | 80.3% | 92.7% | 83.3% | 88.8% | 16.9% | 69.8%
CCOC(=O)c1sc(NS(=O)(=O)c2ccccc2)nc1C | 111% | – | 126% | 27.5% | 129% | 111% | 96.2% | 57.9%
O=S(=O)(O)CCI | 99.4% | – | 114% | 110% | 114% | 102% | 98.3% | 98.3%
CC(=O)Nc1nc(C)c(C(=O)NN)s1 | 85.9% | – | 137% | 84.2% | 102% | 97.4% | 99.1% | 94.7%
CCCCCCCCCCCCCCCCNC(=S)N/N=C/c1ccc(OC)cc1 | 103% | – | 107% | 113% | 97.9% | 107% | 102% | 89.6%
COC(=O)[C@@H]1[C@H](O)[C@H](C)[C@H](O)[C@H](C)/C=C\C=C(C)C(=O)Nc2c(C)c(OC(C)=O)c3c(c2O)C(=O)C(C)=C2OCOC(=C23)C(C)=C[C@@](C)(O)[C@H](O)[C@@H](C)[C@H]1OC(C)=O | 118% | – | 122% | 118% | 119% | 117% | 104% | 55.8%
COC(=O)c1cc(O)c2cc3c(cc2c1-c1cc(OC)c(OC)c(OC)c1)OCO3 | 25.9% | – | 2.84% (active) | 52.3% | 25.7% | 17.8% | 21.9% | 20.8%
